Whole data set: some 3,600 compounds, median “viability index relative to DMSO control” near 0.81, cut for the lowest 2% near 0.13. The entries come from a sample that favours the lowest values as a whole.
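Further: Saponin-lysis sexual stage assay in serum-free medium: MitoTracker Red CMXRos staining plus saponin, high-content imaging, particle count per well divided by plate mean of DMSO wells.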

The subject of the test is Plasmodium falciparum NF54 stage V gametocytes. The test can be described thus: viability index relative to DMSO control (fraction); higher = less gametocyte killing. Particulars: 1.25 µM, incubation time: 72 h.
`NC(=O)CN1CC(O)CC1=O` (stereo not given) showed a viability index of 0.0308.
Under `C=CC1CN2CCC1CC2C(OC(=O)c1ccco1)c1ccnc2ccccc12` (stereo not given) stands 0.46; under `COc1ccc(-c2ccc(C=C3C(=O)NC(=S)NC3=O)o2)cc1Cl`, 0.866; under `CN1CCN(c2ccc(NC(=O)Oc3ccccc3)cc2)CC1`, 0.798.
Under `OC1(c2ccc(Cl)c(C(F)(F)F)c2)CCN(CCOC2c3ccccc3CSc3ccc(Cl)cc32)CC1` (stereo not given) stands 0.589.
Compound `O=c1cccc2n1CC1CC2CN(Cc2cccc(O)c2)C1` (stereo not given) had a viability index of 0.898.
On to `Oc1ccccc1C=Nc1ccccc1[Te]c1ccccc1N=Cc1ccccc1O`, for which the viability index is 0.0513.
Next, `N#CC1=C(N)Oc2c(c(=O)oc3ccccc23)C1c1ccoc1` (stereo not given): 1.08; `Cc1ccc(-n2c(C)c(C(=O)c3ccccc3)c3cc(O)ccc32)cc1`: 1.24; `Cc1c2ccccc2c(C)c2ccccc12`: 1.04.
Under `COc1ccc(CC2NCC(O)C2OC(C)=O)cc1` (stereo not given) stands 0.
Next, `CC(C)NC(=O)c1cn(Cc2ccccc2)cc(C(=O)NCCc2nc3ccccc3[nH]2)c1=O`: 0.942; `O=C(Cn1c2ccccc2c(=O)c2ccccc21)Nc1ccc(Cl)cc1C(=O)c1ccccc1`: 0.781.
Compound `CC(C)N1CC=C(c2c[nH]c3ccccc23)CC1` displayed a viability index of 0.887.
Turning to `C=CC1CN2CCC1C(C(O)c1ccnc3ccc(OC)cc13)C2` (stereo not given), the viability index is 0.411.

The values above are taken from the supplement of paper PMC4723716.
